Records with an inconclusive call do not appear. Active and inactive are the calls of the source. The calls were made as follows, unless noted: active = hit-call score of the fitted dose curve at least 0.9, where 1 is the maximum; inconclusive = response in the unintended direction; inactive = score below 0.9.
Legend:
[1] = read-out: Thyroid Hormone Responsive (THRSP), THRSP (gene 7069); test: LTEA_HepaRG_THRSP: Life Technologies and Expression Analysis (LTEA) Assay for Thyroid Hormone Responsive (THRSP) using HepaRG (AID 2283536; active = hit-call score of the fitted dose curve at least 0.9, where 1 is the maximum; inactive = score below 0.9); conditions: mRNA level, 48 h; actives raise or lower the signal
Summary of the method: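 mRNA induction or loss relative to 0.5% DMSO vehicle was fitted bidirectionally across an eight-point curve whose highest exposure was 100 uM. Human HepaRG liver cells received chemicals in duplicate over 48 h before RNA extraction.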

[2] = read-out: Cellular tumor antigen p53 (Homo sapiens) (UniProt P04637); test: LTEA_HepaRG_TP53: Life Technologies and Expression Analysis (LTEA) Assay for Tumor Protein P53 (TP53) using HepaRG (AID 2283537; active = hit-call score of the fitted dose curve at least 0.9, where 1 is the maximum; inactive = score below 0.9); conditions: mRNA level, 48 h; actives raise or lower the signal
Summary of the method: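 HepaRG, 48 h exposure, top 100 uM, half-log 8-point, 0.5% DMSO vehicle, duplicates. Read: TP53 mRNA by TaqMan qRT-PCR, normalised to ACTB/GAPDH/POLR2A; bidirectional fit vs DMSO.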

[3] = read-out: UDP glucuronosyltransferase (UGT1A1), UGT1A1 (gene 54658); test: LTEA_HepaRG_UGT1A1: Life Technologies and Expression Analysis (LTEA) Assay for UDP glucuronosyltransferase (UGT1A1) using HepaRG (AID 2283538; active = hit-call score of the fitted dose curve at least 0.9, where 1 is the maximum; inactive = score below 0.9); conditions: mRNA level, 48 h; actives raise or lower the signal
Summary of the method: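 Readout is UGT1A1 transcript level by qRT-PCR, normalized to three housekeeping genes, after 48 h chemical treatment of HepaRG cells. Concentrations ran from 100 uM down in half-log steps with 0.5% DMSO, and gain or loss relative to DMSO was fitted.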

[4] = read-out: UDP glucuronosyltransferase (UGT1A6), UGT1A6 (gene 54578); test: LTEA_HepaRG_UGT1A6: Life Technologies and Expression Analysis (LTEA) Assay for UDP glucuronosyltransferase (UGT1A6) using HepaRG (AID 2283539; active = hit-call score of the fitted dose curve at least 0.9, where 1 is the maximum; inactive = score below 0.9); conditions: mRNA level, 48 h; actives raise or lower the signal
Summary of the method: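 HepaRG, 48 h post-plating switch to serum-free induction medium; chemical 48 h, 100 uM top, half-log x8, duplicate, 0.5% DMSO. Phenobarbital 1mM induction control. UGT1A6 mRNA by TaqMan qRT-PCR; gain/loss fit vs DMSO.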

[5] = read-out: X-box binding protein 1 (XBP1), XBP1 (gene 7494); test: LTEA_HepaRG_XBP1: Life Technologies and Expression Analysis (LTEA) Assay for X-box binding protein 1 (XBP1) using HepaRG (AID 2283540; active = hit-call score of the fitted dose curve at least 0.9, where 1 is the maximum; inactive = score below 0.9); conditions: mRNA level, 48 h; actives raise or lower the signal
Summary of the method: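 Transcript levels of XBP1, measured by qRT-PCR and normalised to three housekeeping genes, were fitted bidirectionally relative to 0.5% DMSO controls. Human HepaRG cells received eight-point half-log dilutions from 100 uM for 48 h.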

[6] = LTEA_HepaRG_LDH_cytotoxicity: Cytotoxicity Assessment in the Life Technologies and Expression Analysis (LTEA) Assay (AID 2283563);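 as to AC50: LDH activity released into spent culture medium as a marker of cell death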
Summary of the method: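 Cells were thawed and plated for 48 h. Medium was then replaced with serum-free induction medium. Chemicals (8 half-log points, maximum 100 uM, 0.5% DMSO) were added in duplicate for 48 h, after which spent medium was assayed for LDH.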

[7] = molecular target: Cellular tumor antigen p53 (Homo sapiens) (UniProt P04637); test: TOX21_p53_BLA_p2_ratio: Tox21 HCT-116 p53 Agonism Beta-lactamase Assay, Ratio, Phase 2 (AID 2283592)
Chain of Cellular tumor antigen p53 (Homo sapiens) (P04637 whole entry, looked up): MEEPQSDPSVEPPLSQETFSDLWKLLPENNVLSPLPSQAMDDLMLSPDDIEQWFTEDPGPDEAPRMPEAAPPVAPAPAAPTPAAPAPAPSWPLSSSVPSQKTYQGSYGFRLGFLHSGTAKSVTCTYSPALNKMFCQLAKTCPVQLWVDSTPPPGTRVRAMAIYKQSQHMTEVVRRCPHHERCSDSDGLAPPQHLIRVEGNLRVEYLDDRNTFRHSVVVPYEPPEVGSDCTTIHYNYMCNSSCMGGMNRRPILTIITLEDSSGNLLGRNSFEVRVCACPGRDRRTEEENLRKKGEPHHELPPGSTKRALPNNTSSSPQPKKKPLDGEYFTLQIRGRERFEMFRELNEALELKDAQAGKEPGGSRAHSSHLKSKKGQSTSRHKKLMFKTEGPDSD
Summary of the method: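 HCT116 p53-bla; 4000 cells/well; 5 h pre-incubation; cpd in DMSO, 217-fold dilution; 16 h 37C/5% CO2; CCF4-AM 2 h RT; Ex 405, Em 460/530 ratio; DMSO = baseline; positive fitting direction.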

[8] = TOX21_p53_BLA_p4_viability: Viability Assessment in the Tox21 HCT-116 p53 Agonism Beta-lactamase Assay, Phase 4 (AID 2283597);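 also: hits lower the luminescence signal meaning cytotoxicity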
Summary of the method: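 Cells plated, 5 h pre-incubation; DMSO compounds pinned (217-fold dilution); 16 h, 37C/5% CO2; CCF4-AM 2 h RT; CellTiter-Glo 30 min RT; luminescence read.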

[9] = TOX21_p53_BLA_p5_viability: Viability Assessment in the Tox21 HCT-116 p53 Agonism Beta-lactamase Assay, Phase 5 (AID 2283600)
Summary of the method: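 4000 cells/well; 5 h pre-incubation; DMSO compounds pin-transferred, 217-fold dilution; 16 h, 37C/5% CO2; CCF4-AM 2 h RT; CellTiter-Glo 30 min RT; luminescence.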

[10] = molecular target: Cellular tumor antigen p53 (Homo sapiens) (UniProt P04637); test: TOX21_p53_BLA_p4_ratio: Tox21 HCT-116 p53 Agonism Beta-lactamase Assay, Ratio, Phase 4 (AID 2283601)
Summary of the method: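 Signal is the blue/green (460nm/530nm) ratio of cleaved versus uncleaved CCF4-AM substrate, read after 2 h substrate loading. Cells were HCT116 carrying the p53-responsive beta-lactamase reporter, dosed 16 h at 37C, 5% CO2; CellTiter-Glo measured in parallel.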

[11] = Tanguay_ZF_120hpf_MORT_legacy: (Legacy) Oregon State University Tanguay Lab 120 Hour Post-fertilization zebrafish Assay for Mortality (AID 2283633)
Summary of the method: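 5D WT zebrafish, chorion removed 4 hpf; 1 embryo/well from 6 hpf; static exposure to 120 hpf, 28C, dark, sealed. Final DMSO 0.64%. Readout: binary mortality, brightfield, 24 + 120 hpf; DMSO as negative control.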

[12] = Tanguay_ZF_120hpf_YSE_legacy: (Legacy) Oregon State University Tanguay Lab 120 Hour Post-fertilization zebrafish Assay for Yolk Sac Edema (AID 2283634)
Summary of the method: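 Dechorionate (pronase, 4 hpf) → place one 6 hpf embryo per well → static compound exposure, sealed and foil-covered, 28C, to 120 hpf → record yolk sac edema as present or absent. Final DMSO 0.64%.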

[13] = Tanguay_ZF_120hpf_AXIS_legacy: (Legacy) Oregon State University Tanguay Lab 120 Hour Post-fertilization zebrafish Assay for Body Axis Malformation (AID 2283635)
Summary of the method: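 Chorion is removed with pronase at 4 hpf, then single 6 hpf embryos are dosed (final DMSO 0.64%) and held statically at 28C in sealed, foil-covered plates. At 120 hpf body axis malformation is recorded as present or absent.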

[14] = Tanguay_ZF_120hpf_EYE_legacy: (Legacy) Oregon State University Tanguay Lab 120 Hour Post-fertilization zebrafish Assay for Eye Malformation (AID 2283636)
Summary of the method: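 Read-out is binary presence or absence of eye malformation, scored by brightfield microscopy at 120 hpf. Single larvae were exposed from 6 hpf in embryo medium containing 0.64% DMSO, with DMSO as baseline.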

[15] = Tanguay_ZF_120hpf_SNOU_legacy: (Legacy) Oregon State University Tanguay Lab 120 Hour Post-fertilization zebrafish Assay for Snout Malformation (AID 2283637)
Summary of the method: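 Snout malformation read as a yes/no call on brightfield images of 120 hpf larvae (Tropical 5D strain). Static exposure began at 6 hpf on dechorionated embryos in 0.64% DMSO, with gain of signal analysed versus DMSO controls.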

[16] = molecular target: Cellular tumor antigen p53 (Homo sapiens) (UniProt P04637); test: TOX21_p53_BLA_p3_ratio: Tox21 HCT-116 p53 Agonism Beta-lactamase Assay, Ratio, Phase 3 (AID 2283596)
Summary of the method: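 HCT116 p53-bla cells (4000/well) given compound in DMSO (217-fold dilution) after 5 h, incubated 16 h at 37C. CCF4-AM substrate 2 h at room temperature; 460/530 nm emission ratio, gain fitted against DMSO.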

[17] = molecular target: Cellular tumor antigen p53 (Homo sapiens) (UniProt P04637); test: TOX21_p53_BLA_p5_ratio: Tox21 HCT-116 p53 Agonism Beta-lactamase Assay, Ratio, Phase 5 (AID 2283599)
Summary of the method: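 Beta-lactamase reporter ratio (blue 460 nm over green 530 nm, 405 nm excitation) after 2 h CCF4-AM loading, in HCT-116 cells exposed 16 h at 37 C to compounds pinned at 217-fold dilution. Increases relative to DMSO baseline scored.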

[18] = TOX21_p53_BLA_p2_viability: Viability Assessment in the Tox21 HCT-116 p53 Agonism Beta-lactamase Assay, Phase 2 (AID 2283591);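 also: compound exposure lasted 16 h at 37 °C; actives lower the ATP signal meaning cytotoxicity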
Summary of the method: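 Cytotoxicity readout: CellTiter-Glo ATP luminescence, 30 min at room temperature, after the beta-lactamase read. Cells were HCT116 exposed 16 h at 37C to compounds pin-transferred at 217-fold dilution from DMSO stocks.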

[19] = TOX21_p53_BLA_p3_viability: Viability Assessment in the Tox21 HCT-116 p53 Agonism Beta-lactamase Assay, Phase 3 (AID 2283593);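 also: cells exposed to compound for 16 h before reading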
Summary of the method: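 Cellular ATP was quantified by CellTiter-Glo luminescence, read after 30 min at room temperature. Beforehand, HCT116 cells (4000/well) received compound 5 h post-seeding, 217-fold diluted from DMSO, then incubated 16 h at 37C.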

[20] = ATG_XTT_Cytotoxicity: Cytotoxicity Assessment in the Attagene TRANS-FACTORIAL HepG2 Assay (AID 2283584);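 also: cells exposed to compound for 24 h before reading; active means loss of viability signal versus DMSO baseline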
Summary of the method: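 Cells: human HepG2, transiently transfected with MRTU reporter constructs. Exposure 24 h. Readout: XTT, cell number. Baseline/neg ctrl DMSO; loss-of-signal scored.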

Measured: AC50

CCOP(=S)(Oc1cnc(C(C)(C)C)nc1)OC(C)C (centres undefined)
active: [1] 68.5 µM | [5] 50 µM
not listed: [16] | [17] | [18] | [19] | [20]
inactive: all other assays above

CNC(=O)Oc1cccc2c1OC(C)(C)O2
not listed: [9] | [18] | [19] | [20]
inactive: all other assays above

CCOC(=O)COc1cc(-c2nn(C)c(OC(F)F)c2Cl)c(F)cc1Cl
active: [3] 50 µM
not listed: [7] | [9] | [15] | [17] | [20]
inactive: all other assays above

O=[N+]([O-])c1cc(C(F)(F)F)c(Cl)c([N+](=O)[O-])c1Nc1ncc(C(F)(F)F)cc1Cl
active: [1] 23.9 µM | [3] 79.5 µM | [4] 73.6 µM | [6] 48.4 µM | [20] 38.8 µM
inactive: [5] | [11] | [12] | [13] | [15]

CN(C)C(=O)Nc1cccc(C(F)(F)F)c1
active: [3] 1.22 µM
not listed: [18] | [19] | [20]
inactive: all other assays above

CCCCOC(=O)[C@@H](C)Oc1ccc(Oc2ccc(C#N)cc2F)cc1
active: [3] 49.8 µM
not listed: [9] | [16] | [19] | [20]
inactive: all other assays above
